GLP1R inv ag: inverse agonists of human GLP-1 receptor; HEK293 GLP-1R CRE-luciferase, luminescence, 24 h; GLP-1R form is constitutively active; Potency, µM (titrated, usually from 38.3 µM), for the others: top-dose activity change, negative = inhibition, hits mostly inhibitors; 410,000 tested, 1.6% active; also: % is scaled to controls: 0 for no effect and ±100 for the full control effect; nearly all actives have a fitted effect of over 55% in size
Target sequence (P43220 whole entry, looked up): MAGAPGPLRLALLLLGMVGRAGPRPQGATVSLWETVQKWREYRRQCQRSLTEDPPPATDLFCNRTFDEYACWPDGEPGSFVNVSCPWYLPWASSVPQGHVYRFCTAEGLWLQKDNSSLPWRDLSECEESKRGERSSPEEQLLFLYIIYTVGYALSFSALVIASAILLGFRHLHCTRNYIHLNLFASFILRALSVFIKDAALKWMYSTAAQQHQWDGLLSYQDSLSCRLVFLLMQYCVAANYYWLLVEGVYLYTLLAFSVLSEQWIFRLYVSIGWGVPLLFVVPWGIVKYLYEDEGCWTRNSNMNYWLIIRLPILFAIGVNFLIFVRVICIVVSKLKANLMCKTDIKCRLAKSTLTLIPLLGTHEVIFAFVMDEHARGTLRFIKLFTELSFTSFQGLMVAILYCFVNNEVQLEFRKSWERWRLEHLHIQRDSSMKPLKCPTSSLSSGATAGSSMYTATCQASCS
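Inverse agonists were sought by their lowering of basal cAMP reporter luciferase output in HEK293 cells stably carrying constitutively active human GLP-1R, after 24 h compound treatment.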
GLP-1R agonist: agonists of human GLP-1 receptor; P43220; Potency, µM (doses to about 45.6 µM), for the others: at the top dose activation, most hits filed as activators; AID 624172; 380,000 tested, 0.007% active; HEK293 GLP-1R CRE-luciferase, luminescence, 4-6 h; cells express a hypersensitive GLP-1R form; also: % of control where 0% means no effect
TGFb inhibitor: inhibitors of TGF-b signaling; AID 588855; Potency, µM (doses to about 46.1 µM), for the others: at the highest dose activity, negative = inhibition, hits mostly inhibitors; HepG2 CAGA-GFP TGF-b/SMAD3 reporter, GFP fluorescence, 18 h; TGF-beta stimulated, 500 pg/mL final; 410,000 tested, 1.2% active; also: % is scaled to controls: 0 for no effect and ±100 for the full control effect; nearly all actives have a fitted effect of over 65% in size
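Smad-responsive CAGA-GFP expression was quantified in HEPG2 cells exposed to compounds and 500 pg/mL final TGF-beta for 18 h at 37 degrees C; unstimulated wells defined full inhibition.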
ATXN viability: viability counter-screen for ATXN expression inhibitors | S2 cells (HEK-293 line with an ATXN2-luciferase reporter) viability, CellTiter-Fluor protease fluorescence, 24 h | Potency, µM (doses to about 56.7 µM), actives largely listed as cytotoxic | 400,000 tested, 0.49% active | AID 651635; also: nearly all actives have a fitted effect of over 40% in size
ATXN2 expr inh: reduces ATXN2 reporter expression in HEK-293 cells; HEK-293 ATXN2-luciferase reporter, luminescence, 24 h; Potency, µM (titrated, usually from 57 µM), for the others: at the top dose activity change, negative = inhibition, actives largely listed as inhibitors; 360,000 tested, 0.72% active; AID 1745845; also: % is scaled to controls: 0 for no effect and ±100 for the full control effect; nearly all actives have a fitted effect of over 55% in size
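qHTS (up to 57 uM final) was run with 24 h compound exposure of reporter cells at 37 °C. Each well was multiplexed: SteadyGlo luminescence measured ATXN2-luciferase expression after a fluorogenic Gly-Phe-AFC viability readout (25 uM final).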
HepG2 tox: kills HepG2 cells in TGF-b inhibitor counter-screen | 410,000 tested, 0.76% active | HepG2 CAGA-GFP viability, ATP luminescence, 18 h | Potency, µM (series often up to 46.1 µM), without a hit: at the top dose activity change, negative = cytotoxicity, most hits filed as cytotoxic
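CellTiter-Glo luminescence gave cytotoxicity after 18 hours at 37 degrees C. The cells were HepG2 CAGA-GFP in 1% FBS DMEM, stimulated with 500 pg/mL TGF-beta after compound addition. %Activity was normalised to no-cell wells (complete cell-killing) and DMSO (no toxicity), and curves were fitted and classified.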
Numbers without * were called inactive; i = inactive; ? = inconclusive; · = no result given; [ ] = another dose, or the depositor's remark. Only some compounds are listed: those with a hit (about 3.7% of all), similar ones and a draw of the others. Calls follow the shape of the dose curve; as a rule, active = well fitted curve in the direction sought with a large enough effect; inconclusive = small, poorly fitted or top-dose-only effect, or another doubt; inactive = no such curve, though single readings can be large; an effect the other way counts as inactive or inconclusive. Potency is read from the fitted curve at half-maximal effect.

SMILES	GLP1R inv ag	GLP-1R agonist	TGFb inhibitor	ATXN viability	ATXN2 expr inh	HepG2 tox
COc1ccc(-c2ccc(SC)nn2)cc1	?	-4%	-7%	i	?	7.1µM*
COC1=CC(=O)c2nc(Cl)ccc2C1=O	?	-24%	0.89µM*	?	3.2µM*	1.3µM*
O=C(NCCN1CCCCC1)Nc1ccc(F)cc1	-4%	-1%	0%	i	3%	-1%
O=C(COc1ccc(C(=O)O)cc1)Nc1cccc(C(F)(F)F)c1	4%	-2%	4%	i	-26%[11.3 µM]	-6%
O=C(COC(=O)c1ccc2ncsc2c1)NC(=O)C1CCCCC1	·	·	-4%	·	·	0%
COc1ccc(OC)c(Nc2nc(NCCO)c3ccccc3n2)c1	?	-2%	-21%	?	-15%	-15%
O=C(N/N=C\c1cc(Cl)ccc1O)c1ccc(S(=O)(=O)N2CCCCC2)cc1	?	-20%	-33%	i	2.5µM*	-35%
Cn1nc(-c2ccccn2)nc2c(=O)n(C)c(=O)nc1-2	3.2µM*	-8%	2.2µM*	·	?	2.8µM*
CCOc1ccccc1CN1CCN(C2CCN(c3ccccc3F)CC2)CC1CCO (stereo not drawn)	11µM*	2%	-22%	i	-6%[11.3 µM]	-6%
CCOC(=O)C1(CC2CC2)CCN(C(=O)c2cc(C3CC3)nc3ccccc23)CC1	10µM*	1%	-24%	i	31%	-16%
CCOc1ccc(NC(=O)Cn2c(=O)n(-c3ccccc3)c(=O)c3ccc(C(=O)NCc4ccc5c(c4)OCO5)cc32)cc1	0%	-6%	?	i	-9%	-69%
CCN1CCCC1CNC(=O)c1cc2c(-c3ccc(Cl)cc3)nn(C)c2s1 (stereo not drawn)	?	-5%	?	14µM*	25µM*	-48%
COc1ccc(Cn2c(=O)n(Cc3ccco3)c(=O)c3oc4ccccc4c32)cc1	-18%	·	-14%	·	·	-10%
CCOC(=O)Cn1c(-c2ccccc2)cc(SC)c(C#N)c1=O	10µM*	17%	7%	i	12%	2%
COC1C=CC=C(C)C(=O)NC2=CC(=O)C(N)=C(CC(C)CC(OC)C(O)C(C)C=C(C)C1OC(N)=O)C2=O (stereo not drawn)	1%	-8%	-93%	?	0.24µM*	-78%
Cc1ccc(CN(Cc2ccco2)C(=O)c2oc3ccc(C)cc3c2C)cc1	?	·	?	i	4%	-27%
O=C(NCC1Cc2cc(F)cc(-c3cnccn3)c2O1)c1cccc(Cl)c1 (stereo not drawn)	·	·	·	i	·	·
CCc1nc2ccc(C(=O)NCCc3ccccn3)cn2c1N(C)Cc1nccs1	20%	3%	34%	i	-4%	-4%
Cc1cc(O)c(C)c(C)c1O	·	·	·	i	-2%	·
Cc1cc2c(cc1C)CSC(c1ccccc1O)SC2	-41%	-8%	16µM*	?	-23%	-105%
Cn1c(CCCOc2ccc(Cl)cc2Cl)nnc1SCC(=O)Nc1cccc(F)c1	2%	22%	0%	i	1%	-37%
O=C(Cc1cccs1)Nc1nc2c(s1)CCCC2	0%	13%	19%	i	79%	-27%
N=c1n(CCN2CCCC2)c2ccccc2n1CC(O)c1ccc(Cl)c(Cl)c1 (stereo not drawn)	?	-3%	?	·	·	-118%
O=C(Nc1cc(Cl)cc(Cl)c1)c1cnn2c1NC(=C1CC1)C=C2C(F)F	·	·	-23%	·	·	-1%
COc1cnc(-c2ccccc2)nc1Oc1cccc(C)c1C	11µM*	5%	?	i	2%	7%
SMILES	GLP1R inv ag	GLP-1R agonist	TGFb inhibitor	ATXN viability	ATXN2 expr inh	HepG2 tox
Oc1ccc(-c2c(-c3ccsc3)sc3ccccc23)cc1	28%	12%	11µM*	?	?	-43%
CC(=O)N1/C(=C/c2ccc(N(C)C)cc2)C(=O)c2ccccc21	10µM*	-1%	15%	?	2%[11.3 µM]	-47%
Cc1ccc(Cn2cnc3c(cnn3C(C)(C)C)c2=O)cc1F	·	·	-15%	·	·	-74%
CCN(CC)CCNCc1cc(Br)ccc1OCC(=O)NCc1ccccc1	-15%	-3%	0%	i	·	-20%
Cc1ccc2c(CN(C)Cc3ccccc3)cc(=O)oc2c1C	?	23%	-6%	·	203%	1%
Cc1cnc(Nc2ccc(F)cc2Cl)nc1-c1c[nH]c(C(=O)N[C@H](CO)c2cccc(Cl)c2)c1	·	·	·	·	24µM*	·
COCCCNC(=O)c1ccc(Cn2c(=O)c3ccccc3n(Cc3c(C)cc(C)cc3C)c2=O)cc1	1%	1%	-7%	i	-9%	0%
Cc1c(C)n(CC(O)CNc2ccccc2)c2ccccc12 (stereo not drawn)	10µM*	11%	?	i	-16%	-41%
Brc1ccc2nc(-c3ccco3)c(CC3CCCCC3)n2c1	-6%	-4%	11µM*	i	-5%	-31%
COCc1[nH]nc2c1C(c1ccc(OC)c(OC)c1)C(C#N)=C(N)O2 (stereo not drawn)	54%	0%	11%	i	-3%	1%
O=C(CCC(=O)NNC(=O)COc1ccccc1)NCc1ccccc1	7%	-12%	?	i	-3%	13µM*
N#Cc1ccccc1Cn1c(=O)n(-c2ccc(F)c(Cl)c2)c(=O)c2sccc21	3%	·	-12%	·	·	-10%
Cc1ncc2c(c1CNC(=O)c1cncs1)CCN(C(=O)c1cc(F)c(F)cc1F)C2	·	·	·	i	·	·
Cc1ccc(C)c(NS(=O)(=O)c2ccc3c(c2)n(C)c(=O)n3C)c1	-6%	·	11%	i	5%	-9%
Cc1ccc(C)c(C(=O)COc2ccc(C)nc2[N+](=O)[O-])c1	48%	-23%	?	i	31%	-39%
Cc1onc(-c2ccccc2)c1C(=O)NC(=S)NNC(=O)c1ccc(O)cc1O	?	1%	-5%	?	?	6%
CCOc1ccccc1/C=C/c1onc(C)c1S(=O)(=O)N1CCC(C(=O)N(CC)CC)CC1	?	12%	?	?	·	5%

Assay outcomes as filed in PubChem BioAssay.
